Results: PubChem BioAssay (EPA / NIEHS)
“And” between values parts separate entries of the source, which are not always exact repeats. Identical values can stand only once. Records with an inconclusive call do not appear. The source holds several records for some structures; these can differ, active in one and inactive in another. The source made the active and inactive calls. The calls were made as follows: active = hit-call score of the fitted dose curve at least 0.9, where 1 is the maximum; inconclusive = response in the unintended direction; inactive = score below 0.9.

These compounds were tested against human Retinoid X Receptor beta (RXRb), RXRB (gene 6257) (UniProt P28702) (assay: ATG_RXRb_TRANS: Attagene TRANS-FACTORIAL HepG2 Assay for human Retinoid X Receptor beta (RXRb) (AID 2283013)).
Procedure: ATG_TRANS is a cell-based, multiplexed-readout assay that uses HepG2, a human liver cell line, with measurements taken at 24 hours after chemical dosing in a 24-well plate.ATG_RXRb_TRANS is one of 30 assay component(s) measured or calculated from the ATG_TRANS assay. It is designed to make measurements of mRNA induction, a form of inducible reporter, as detected with fluorescence intensity signals by Reverse transcription polymerase chain reaction (RT-PCR) and Capillary electrophoresis technology.Data from the assay component ATG_RXRb_TRANS was analyzed into 1 assay endpoint. This assay endpoint, ATG_RXRb_TRANS, was analyzed in the positive analysis fitting direction relative to DMSO as the negative control and baseline of activity. Using a type of inducible reporter, measures of mRNA for gain-of-signal activity can be used to understand the reporter gene at the transcription factor-level as they relate to the gene RXRB. Furthermore, this assay endpoint can be referred to as a primary readout, because this assay has produced multiple assay endpoints where this one serves a reporter gene function. To generalize the intended target to other relatable targets, this assay endpoint is annotated to the nuclear receptor intended target family, where the subfamily is non-steroidal.
Human liver HepG2 cells are transiently transfected with multiple reporter transcription units (MRTUs) in 6-well plates using FuGene 6 reagent (Roche; 3 ml FuGene/1 mg DNA). The MRTU constructs are regulated by a cis-regulating element (promoter). […] A major difference between the CIS and TRANS system is that in CIS activities of endogenous TFs are measured, whereas the TRANS assay evaluates changes in activities of exogenous, chimeric NR-Gal4 proteins. […] At the end of 24 hour incubation, total RNA was isolated using TriZol reagent (Invitrogen). The isolated RNA is then reverse-transcribed using oligo(dT) primer and Mo-MLV reverse transcriptase (Invitrogen) with DNAse I (Ambion) treatment for 30 min. The one-tenth of the produced cDNA was amplified by PCR using Taq DNA polymerase (Invitrogen) and two reporter sequence-specific primers. The PCR products were fluorescently labeled by primer extension with 6-arboxyfluorescein (6-FAM) 5'-labeled reporter sequence-specific primer (2 min at 95 C, 20 s at 68 C and 10 min at 72 C) and these products were digested with 5U of HpaI (New England Biolabs) for 2h at 37 C. The fragments were purified using Qiaquick PCR columns (Qiagen), analyzed on an ABI 3130xL genetic analyzer (Applied Biosystems) with peak positions identified by using a set of X-rhodamine (ROX)-labeled MapMarker1000 molecular weight standards (BioVentures). The raw capillary electrophoresis data was processed using Attagraph software (Attagene).

Sequence of human Retinoid X Receptor beta (RXRb), RXRB (gene 6257) (P28702 whole entry, looked up): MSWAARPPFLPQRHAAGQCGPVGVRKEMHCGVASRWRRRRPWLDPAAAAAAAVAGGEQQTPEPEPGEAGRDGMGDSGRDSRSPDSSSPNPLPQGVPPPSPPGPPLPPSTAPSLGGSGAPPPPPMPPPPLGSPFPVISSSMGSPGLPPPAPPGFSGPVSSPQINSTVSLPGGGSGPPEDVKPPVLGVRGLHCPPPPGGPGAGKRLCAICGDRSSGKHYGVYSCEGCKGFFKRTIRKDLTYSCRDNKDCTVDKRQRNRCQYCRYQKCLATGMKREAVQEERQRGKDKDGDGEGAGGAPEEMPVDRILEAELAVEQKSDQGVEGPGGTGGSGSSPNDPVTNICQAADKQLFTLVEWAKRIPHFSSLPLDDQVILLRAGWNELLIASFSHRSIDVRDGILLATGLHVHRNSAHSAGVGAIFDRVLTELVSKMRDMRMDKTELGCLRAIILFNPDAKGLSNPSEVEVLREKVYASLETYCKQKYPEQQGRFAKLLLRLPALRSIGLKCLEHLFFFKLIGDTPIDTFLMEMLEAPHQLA

Compound | outcome | AC50
Cc1ccc2c(c1N)C(=O)c1ccccc1C2=O | inactive | –
CC(Cc1ccc(OCC(=O)O)cc1)NCC(O)c1csc(C(F)(F)F)n1 (stereo not given) | inactive | –
Nc1ccc(Cl)cc1 | inactive | –
O=[N+]([O-])c1ccc(Cl)c(Cl)c1 | inactive | –
CC(C)Nc1ccc(Nc2ccccc2)cc1 | inactive | –
CO/N=C(/C(=O)OC)c1ccccc1COc1ccccc1C | inactive | –
OCC(F)(F)OC(F)(F)C(F)(F)OC(F)(F)C(F)(F)OC(F)(F)CO | – | 17.4 µM (active)
O=C(O)C(F)(OC(F)(F)C(F)(F)C(F)(F)F)C(F)(F)F (stereo not given) | inactive | –
ClC(Cl)=C(c1ccc(Cl)cc1)c1ccccc1Cl | – | 27.7 µM (active)
OCC(F)(F)OC(F)(F)C(F)(F)OC(F)(F)C(F)(F)OC(F)(F)F | inactive | 32.2 µM (active)
ClC(Cl)c1ccccc1 | inactive | –
CC(O)C(F)(F)C(F)(F)F (stereo not given) | inactive | –
Cc1ccc([N+](=O)[O-])cc1C | inactive | –
C=CC(=O)OCC(CC)(COC(=O)C=C)COC(=O)C=C | inactive | –
CCOP(=S)(OCC)SCS(=O)(=O)CC | inactive | –
O=P(Oc1ccccc1)(Oc1ccccc1)Oc1ccccc1 | inactive | –
CC(C)(C)c1ccccc1OP(=O)(Oc1ccccc1)Oc1ccccc1 | inactive | –
O=C(O)C(F)(F)OC(F)(F)C(F)(F)OC(F)(F)F | inactive | –
Cc1c([N+](=O)[O-])cc2c(c1[N+](=O)[O-])C(C)(C)CC2(C)C | – | 1.37 µM (active)

Compound | outcome | AC50
Nc1cc2c3c(c1)C(c1ccccc1)=N[C@@H](NC(=O)c1cccnc1)C(=O)N3CC2 | inactive | –
O=[N+]([O-])c1cc(Cl)ccc1Cl | inactive | –
O=P(OCC(Br)CBr)(OCC(Br)CBr)OCC(Br)CBr (stereo not given) | inactive | –
CCCCOCCOP(=O)(OCCOCCCC)OCCOCCCC | inactive | 24.8 µM (active)
CCCCc1ccc(O)cc1 | – | 64.2 µM (active)
CCC1(c2ccccc2)C(=O)N=C(O)NC1=O (stereo not given) | inactive | –
CCNc1nc(Cl)nc(NC(C)(C)C)n1 | – | 49.1 µM (active)
CCOP(=S)(OCC)SCSCC | – | 48.2 µM (active)
Clc1ccc(Oc2ccccc2)cc1 | – | 100 µM (active)
CSC(C)(C)C=NO | inactive | –
CCN(CC)c1ccccc1 | inactive | –
CCOP(=S)(NC(C)C)Oc1ccccc1C(=O)OC(C)C (stereo not given) | – | 13.3 µM (active)
N#Cc1cc([N+](=O)[O-])ccc1N | inactive | –
CCCN(CCC)c1c([N+](=O)[O-])cc(C(C)C)cc1[N+](=O)[O-] | – | 17.9 µM (active)
CCOP(=S)(Oc1ccc([N+](=O)[O-])cc1)c1ccccc1 (stereo not given) | – | 2.35 µM (active)
CCC(C)(C)c1ccc(O)cc1 | – | 9.83 µM (active)
CCCCN(CC)C(=O)SCCC | – | 59.1 µM (active)
CCCCCCCc1ccc(O)cc1 | inactive | 11.1 µM (active) and 48.7 µM (active)
